Inconclusive results are not listed. Active and inactive are the calls of the source. Calls come from the whole dose curve.

A short description of the experiment: qHTS for Inhibitors of Cell Surface uPA Generation: Wild-type Protective Antigen (WT-PrAg) Counterscreen for Cherry-picked Compounds. Note: 0% is about no effect. The following applies: cells, WT protective antigen toxicity counterscreen; series mostly up to 115 µM; activity (protection): at the top concentration. In general terms: Quantitative high-throughput screening tests each substance at several concentrations.
`CN(CC(=O)NCCCn1ccnc1)S(=O)(=O)c1ccc(Cl)cc1`: the “activity (protection)” value is 0.0947% (inactive). Turning to `N#Cc1ccccc1Sc1ccccc1C(=O)Nc1ccc(Br)cc1`, the “activity (protection)” value was -1.71% (inactive). `CCOc1ccccc1N(CC(=O)Nc1ccc(OC)cc1)S(=O)(=O)c1ccccc1`: the “activity (protection)” value was 0.0168% (inactive). Take `COc1ccc(NS(=O)(=O)c2cc3c(cc2C)NC(=O)CO3)c(OC)c1`: the “activity (protection)” value was -1.08% (inactive).

Source of the values: PubChem BioAssay AID720518 (National Center for Advancing Translational Sciences (NCATS), 2013).
